Assay outcomes (PubChem BioAssay)
NLRP3 yeast inh – inhibitors of NALP3 inflammasome in yeast. Yeast reconstituted NLRP3/ASC/caspase-1, beta-gal luminescence, 24 h. inhibition, % at 10 µM. actives 0.39% (n = 330,000);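 active = inhibition of 50% or more; inactive = inhibition below 50%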;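 also: plate controls were induced DMSO wells for no effect and uninduced yeast grown without galactose for full effect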
NALP1 yeast inh – inhibitors of NALP1 inflammasome in yeast | S. cerevisiae NALP1/ASC/caspase-1 growth, X-gal OD620, 72 h | inhibition, % at 10 µM | actives 0.61% (n = 280,000) | AID 2071; in the data active = inhibition mostly above about 24%, no sharp cut-off; inactive = mostly below about 32%
tim10-1 inh – tim10-1 yeast growth inhibition. inhibition, % at 20 µM. actives 2.2% (n = 330,000). S. cerevisiae tim10-1 ts strain growth, BacTiter-Glo, 24 h;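 active = inhibition of at least 40%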;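 also: mutant grown at 25 °C; 0% = DMSO wells with yeast and 100% = wells holding no yeast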
TIM10 inh – growth inhibitors of TIM10 yeast strain; S. cerevisiae TIM10 strain growth, BacTiter-Glo luminescence, 24 h; inhibition, % at 10 µM; actives 1.4% (n = 330,000);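 active = inhibition of 40% or more at the single tested concentration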;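 also: wild-type TIM10 isogenic control strain grown at permissive 25 °C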
tim23-1 inh – tim23-1 yeast growth inhibition; S. cerevisiae tim23-1 growth, BacTiter-Glo luminescence, 24 h; inhibition, % at 20 µM; actives 1.3% (n = 330,000);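 active = growth inhibition of the mutant yeast at or above 50%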;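 also: temperature-sensitive mutant grown at 25 °C; plate controls were DMSO-treated mutant yeast for no effect and medium wells lacking yeast for full effect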
tim10 confirm – confirmation of TIM10 yeast growth inhibitors. shares compounds with TIM10 inh. S. cerevisiae tim10 strain growth, BacTiter-Glo luminescence, 24 h. inhibition, % at 10 µM. actives 63% (n = 4,600);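 active = inhibition of yeast growth at or above a set limit in either of two replicates at 10 µM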;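 also: this counterscreen used the strain with wild-type TIM10; 0% = yeast with DMSO and 100% = medium wells lacking yeast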
tim23-1 conf – confirmation of tim23-1 mutant yeast growth inhibitors; actives 83% (n = 4,400); S. cerevisiae tim23-1 growth, BacTiter-Glo luminescence, 24 h; shares compounds with tim23-1 inh; inhibition, % at 20 µM;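 active = inhibition above about 39% in either of two replicate wells at 20 µM, limit read from the data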;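 also: temperature-sensitive tim23-1 mutant grown at 25 °C; 0% = DMSO wells with yeast and 100% = medium wells without yeast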
Starred values were filed as active, the others as inactive. Rows were chosen to be rich in hits. Some 4.1% of all compounds tested hit in one or more screens of this group.

For COc1ccc(S(=O)(=O)N2CCN(Cc3ccc(Cl)cc3)CC2)cc1 the results were NLRP3 yeast inh 20, NALP1 yeast inh 11, tim10-1 inh 28, TIM10 inh 42*, tim23-1 inh 58*, tim10 confirm 40* and tim23-1 conf 50*.
For O=S(=O)(c1ccc2ccccc2c1)N1CCN(c2ccc(O)cc2)CC1 the results were NLRP3 yeast inh -11, tim10-1 inh 31, TIM10 inh 44*, tim23-1 inh 58*, tim10 confirm 44* and tim23-1 conf 48*.
O=C(Nc1ccc2c(c1)OCCO2)c1cccs1 was read as NLRP3 yeast inh 37, tim10-1 inh 15, TIM10 inh 45*, tim23-1 inh 56*, tim10 confirm 50* and tim23-1 conf 65*.
`CCC(C)c1ccc(NC(=O)c2[nH]c(C)c(C(C)=O)c2C)cc1` (stereo unspecified) gave NLRP3 yeast inh -4, NALP1 yeast inh -2, tim10-1 inh 40, TIM10 inh 43*, tim23-1 inh 53*, tim10 confirm 29 and tim23-1 conf 52*.
O=C(NCCc1ccccc1)C(=O)NCC1CCCN1S(=O)(=O)c1cccs1 (stereo unspecified) was read as NLRP3 yeast inh 15, tim10-1 inh 0, TIM10 inh -7 and tim23-1 inh -3.
For CCN(CC(=O)Nc1ccccc1C(F)(F)F)C(=O)C1CC(=O)N(Cc2ccccc2)C1 (stereo unspecified) the results were NLRP3 yeast inh 2, tim10-1 inh 2, TIM10 inh -5 and tim23-1 inh -4.
CCN1C[C@@H]2[C@@H]3C(=O)N(Cc4ccccc4)C(=O)[C@@H]3[C@](C)(C(=O)OC)N2C1=NC was read as tim10-1 inh 15, TIM10 inh 12 and tim23-1 inh 31.
Brc1cc2c(cc1-c1nc3ccccc3s1)OCO2 was read as NLRP3 yeast inh 20, NALP1 yeast inh 19, tim10-1 inh 8, TIM10 inh 6 and tim23-1 inh 8.
`COc1ccc(OC)c(NC(=O)CN(Cc2ccc(F)cc2)C2CCCCC2)c1` gave NLRP3 yeast inh 3, NALP1 yeast inh 4, tim10-1 inh -20, TIM10 inh 16 and tim23-1 inh 13.
`c1ccc2c(c1)ncn2CCC1CCCCC1` gave NLRP3 yeast inh 22, NALP1 yeast inh 6, tim10-1 inh 34, TIM10 inh 42*, tim23-1 inh 53*, tim10 confirm 35* and tim23-1 conf 19.
`O=c1c2ccccc2oc2ccc(Oc3ccccc3)cc12` gave NLRP3 yeast inh 21, NALP1 yeast inh 10, tim10-1 inh 6, TIM10 inh -4 and tim23-1 inh 2.
CC1=C(C)/C(=N/OC(=O)c2cccc([N+](=O)[O-])c2)C=CC1=O was read as NLRP3 yeast inh 0, NALP1 yeast inh 2, tim10-1 inh 40, TIM10 inh 41*, tim23-1 inh 62*, tim10 confirm 19 and tim23-1 conf 86*.
For COc1cc(OC)cc(C(=O)NCC2CCCN(Cc3ccc(SC)cc3)C2)c1 (stereo unspecified) the results were NLRP3 yeast inh 11, NALP1 yeast inh 1, tim10-1 inh 0, TIM10 inh -24 and tim23-1 inh -5.
`CC1(C)C2CCC1(C)C1(C2)NC(=O)c2ccccc2O1` (stereo unspecified) gave NLRP3 yeast inh 16, NALP1 yeast inh 25, tim10-1 inh -8, TIM10 inh -2 and tim23-1 inh 30.
`C=C1SC(Nc2c(C)cc(C)cc2C)=NC12CCCCC2` gave NLRP3 yeast inh 27, NALP1 yeast inh 3, tim10-1 inh 33, TIM10 inh 45*, tim23-1 inh 65*, tim10 confirm 39* and tim23-1 conf 63*.
For O=C1/C(=C/c2ccc(O)cc2)CCc2ccc([N+](=O)[O-])cc21 the results were NLRP3 yeast inh 19, NALP1 yeast inh 28, tim10-1 inh 20, TIM10 inh 1 and tim23-1 inh 2.
Screening COc1ccc(C/C(N)=N/OC(=O)c2cccc([N+](=O)[O-])c2)cc1 returned NLRP3 yeast inh 3, NALP1 yeast inh 26, tim10-1 inh 27, TIM10 inh 72*, tim23-1 inh 73*, tim10 confirm 86* and tim23-1 conf 68*.
For O=C(CC1SC(N2CCCC2)=NC1=O)Nc1ccc(C(=O)NCCOc2ccccc2F)cc1 (stereo unspecified) the results were NLRP3 yeast inh -4, tim10-1 inh 1, TIM10 inh -1 and tim23-1 inh -10.
`Oc1ccc(-c2cc(-c3ccc(O)cc3)nc(-c3ccccc3)n2)cc1` gave NLRP3 yeast inh 4, NALP1 yeast inh 6, tim10-1 inh 31, TIM10 inh 67*, tim23-1 inh 61*, tim10 confirm 63* and tim23-1 conf 61*.
`O=C(NCC1CC1(Cl)Cl)Nc1ccc(Cl)c(Cl)c1` (stereo unspecified) gave NLRP3 yeast inh 34, NALP1 yeast inh 9, tim10-1 inh 38, TIM10 inh 48*, tim23-1 inh 80*, tim10 confirm 45* and tim23-1 conf 71*.
For Cc1cccc(Cc2cnc(N3C(=N)SC(C)C3=O)s2)c1 (stereo unspecified) the results were NLRP3 yeast inh -14, NALP1 yeast inh -10, tim10-1 inh 26, TIM10 inh 27 and tim23-1 inh -4.
For S=C(NNc1ccnc2cc(Cl)ccc12)Nc1ccc(Cl)cc1Cl the results were NLRP3 yeast inh 21, tim10-1 inh 29, TIM10 inh -17 and tim23-1 inh 47.
Screening O=C(/C=C/c1ccccc1O)c1ccc(Cl)cc1 returned NLRP3 yeast inh 37, NALP1 yeast inh 2, tim10-1 inh 34, TIM10 inh 42*, tim23-1 inh 56*, tim10 confirm 39* and tim23-1 conf 58*.
For Cc1ccc(NC(=O)C2CC(=O)N/C(=N/N=C/c3ccco3)S2)cc1C (stereo unspecified) the results were NLRP3 yeast inh 9, NALP1 yeast inh 30, tim10-1 inh 8, TIM10 inh -13 and tim23-1 inh -5.
COc1ccc(CCn2c(-c3ccccc3)nc3c(c(=O)c4ccccc4n3C)c2=O)cc1 was read as NLRP3 yeast inh 50, NALP1 yeast inh 18, tim10-1 inh -9, TIM10 inh -9 and tim23-1 inh -6.
`COc1ccc(CCCC(=O)N/N=C/c2cccc(OC)c2O)cc1C` gave NLRP3 yeast inh 13, NALP1 yeast inh 9, tim10-1 inh 6, TIM10 inh 55*, tim23-1 inh 35 and tim10 confirm -10.
For O=C(N/N=C/c1ccc([N+](=O)[O-])o1)c1cc2c(ccc3ccccc32)o1 the results were NALP1 yeast inh 5.
Screening O=C(C1COc2ccccc2O1)N1CCN(c2ccc([N+](=O)[O-])cc2)CC1 (stereo unspecified) returned NLRP3 yeast inh 12, tim10-1 inh 36, TIM10 inh 43*, tim23-1 inh 61*, tim10 confirm 47* and tim23-1 conf 55*.
